Only some compounds are listed: those with a hit (about 6.7% of all), similar ones and a draw of the others.
C diff growth: inhibitors of Clostridium difficile growth; Clostridium difficile clinical isolate growth, OD600, 24 h; hits give low values; growth activity, negative = inhibition, % at 16 µg/mL (by protocol); 86,000 tested, 0.25% active;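 active = mean growth activity at or below -80% and every replicate also at or below -80%; inconclusive = mean at or below -80% but some replicate above -80%; inactive = mean growth activity above -80%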
T cruzi growth-1: inhibitors of T. cruzi proliferation. 77,000 tested, 5.9% active. AID 624255. inhibition, % at 8.34 µM. T. cruzi beta-gal in NIH3T3, GalScreen luminescence, 90 h;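 active = mean inhibition above about 93%, with at least 55% of replicates each passing it, limit read from the data, passing the limit was not always enough; inconclusive = only one of those two conditions holds; inactive = neither condition holds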
Pf Dd2 inh: P. falciparum Dd2 growth inhibition | AID 1159554 | SYBR Green, 72 h; hits give low values | 94,000 tested, 2.3% active | activity change, % at 10 µM; in the data active = activity change below about -80%; inconclusive = no clear call, values can overlap the other calls
T cruzi growth-2: blocks T. cruzi growth in NIH3T3 host cells | shares compounds with T cruzi growth-1 | inhibition, % at 8.35 µM | 5,600 tested, 72% active | AID 651739 | T. cruzi beta-gal in NIH3T3, GalScreen luminescence, 90 h;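 active = mean replicate inhibition above about 95% and at least 55% of replicates individually reaching it, limit read from the data; inconclusive = only one of the two criteria is met; inactive = neither criterion is met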
T cruzi growth-3: blocks T. cruzi growth in NIH3T3 host cells. inhibition, % at 2.09 µM. 5,600 tested, 21% active. T. cruzi beta-gal in NIH3T3, GalScreen luminescence, 90 h. shares compounds with T cruzi growth-1;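 active = mean inhibition above about 95%, with at least 55% of replicates also reaching it, limit read from the data; inconclusive = meets just one of the two conditions; inactive = meets neither condition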
3T3 cytotox: kills mouse NIH/3T3 fibroblasts; 5,600 tested, 14% active; NIH/3T3 viability, CellTiter-Glo ATP luminescence, 90 h; cytotoxicity (signal decrease), % at 8.35 µM; shares compounds with T cruzi growth-1;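 active = mean signal decrease across replicates above about 35% based on untreated-well scatter, with enough replicates individually passing, limit read from the data; inconclusive = no rule stated though some were filed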
3T3 cytotox 2: NIH/3T3 (mouse) viability loss; NIH/3T3 viability, CellTiter-Glo ATP luminescence, 90 h; inhibition, % at 24.9 µM; 5,600 tested, 56% active; shares compounds with T cruzi growth-1; AID 651744;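 active = mean loss of cell viability signal at or above a set limit, and enough replicates individually reaching it; inconclusive = meets only the mean limit or only the replicate share; inactive = meets neither condition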
Each line names hits and unclear results; the compound was inactive in the other large screens (follow-up assays come after a bar, where shown); ! = a repeat was not active.

O=C(C[C@@H]1CC[C@@H]2[C@H](COC[C@@H](O)CN2Cc2cccc(Cl)c2)O1)NCC1CCCCC1	T cruzi growth-1 125 (no result: Pf Dd2 inh) | T cruzi growth-2 inconclusive | T cruzi growth-3 inactive | 3T3 cytotox inactive | 3T3 cytotox 2 inactive
CN1[C@H](C(=O)Nc2ccccc2)[C@@H](CO)[C@@H]2Cn3c(ccc(-c4ccccc4)c3=O)[C@@H]21	T cruzi growth-1 100.1 | T cruzi growth-2 inactive | T cruzi growth-3 inactive | 3T3 cytotox inactive | 3T3 cytotox 2 inconclusive
CC(C)COC(=O)N(C)C[C@@H]1OCc2cnnn2CCCC(=O)N([C@H](C)CO)C[C@H]1C	T cruzi growth-1 101.4! | T cruzi growth-2 inactive | T cruzi growth-3 inactive | 3T3 cytotox inactive | 3T3 cytotox 2 inactive
C[C@@H]1CN([C@H](C)CO)S(=O)(=O)c2ccc(C3=CCCCC3)cc2O[C@@H]1CN(C)C(=O)C1CCCCC1	T cruzi growth-1 127 | T cruzi growth-2 96 | T cruzi growth-3 inactive | 3T3 cytotox inactive | 3T3 cytotox 2 102
C/C=C/c1cnc2c(c1)C(=O)N([C@@H](C)CO)C[C@H](C)[C@@H](CN(C)C(=O)CN1CCOCC1)O2	none
COc1ccc(S(=O)(=O)N[C@@H]2CC[C@@H](CC(=O)NCc3ccccc3F)O[C@H]2CO)cc1	none
C[C@@H]1CN([C@H](C)CO)S(=O)(=O)c2ccc(C#CC3CC3)cc2O[C@@H]1CN(C)C(=O)c1cccc(F)c1	none (no result: T cruzi growth-1)
COc1ccc2c3c([nH]c2c1)[C@H](CO)N(Cc1ccccc1F)CC31CN(CC2CC2)C1	none (no result: T cruzi growth-1)
C[C@@H]1CN([C@H](C)CO)C(=O)c2cc(NS(=O)(=O)c3cccs3)ccc2O[C@@H](C)CCCCO[C@@H]1CN(C)Cc1ccc(Cl)c(Cl)c1	T cruzi growth-1 inconclusive | T cruzi growth-2 inactive | T cruzi growth-3 111 | 3T3 cytotox 100 | 3T3 cytotox 2 91
COC(=O)C[C@@H]1C=C[C@H](NC(=O)Nc2ccc(C(F)(F)F)cc2)[C@@H](CO)O1	none (no result: C diff growth)
C[C@H](CO)N1C[C@H](C)[C@H](CN(C)C(=O)NC2CCCCC2)OCc2cnnn2CCCC1=O	none
CCNC(=O)C[C@H]1CC[C@@H]2[C@H](COC[C@@H](O)CN2C(=O)Nc2c(C)noc2C)O1	none (no result: C diff growth)
C[C@@H]1CN([C@@H](C)CO)C(=O)c2cc(NC(=O)Nc3ccc4c(c3)OCO4)ccc2O[C@@H]1CN(C)Cc1ccc(Cl)c(Cl)c1	T cruzi growth-1 inconclusive (no result: C diff growth) | T cruzi growth-2 97.5 | T cruzi growth-3 inactive | 3T3 cytotox 56.6 | 3T3 cytotox 2 89.6
C[C@H]1CN([C@@H](C)CO)C(=O)c2cccc(NC(=O)CCCCCC(=O)Nc3ccccc3N)c2O[C@H]1CN(C)C	none (no result: T cruzi growth-1)
COc1ccc(NC(=O)N2CCCCN3[C@@H](CO)[C@H](c4ccc(C#Cc5ccccn5)cc4)[C@@H]3C2)cc1	T cruzi growth-1 103, Pf Dd2 inh -85 | T cruzi growth-2 110 | T cruzi growth-3 109 | 3T3 cytotox inactive | 3T3 cytotox 2 inactive
C[C@H](O)C#Cc1ccc2c(c1)O[C@@H](CN(C)Cc1ccccn1)[C@@H](C)CN([C@H](C)CO)S2(=O)=O	none
C[C@H](CO)N1C[C@H](C)[C@@H](CN(C)Cc2ccc3c(c2)OCO3)Oc2ccc(NC(=O)Nc3cccc4ccccc34)cc2CC1=O	T cruzi growth-1 109 | T cruzi growth-2 101 | T cruzi growth-3 104 | 3T3 cytotox 41 | 3T3 cytotox 2 52
O=C(C[C@@H]1CC[C@H]2[C@@H](COC[C@@H](O)CN2S(=O)(=O)c2cccc(F)c2)O1)Nc1ccc(-c2ccccc2)cc1	none
O=C(C[C@H]1CC[C@@H]2[C@H](COC[C@H](O)CN2Cc2cccc(C(F)(F)F)c2)O1)NCc1ccc(Cl)cc1	T cruzi growth-1 144 | T cruzi growth-2 103 | T cruzi growth-3 inactive | 3T3 cytotox inactive | 3T3 cytotox 2 99
Cc1ccc(S(=O)(=O)Nc2cccc3c2O[C@H](CN(C)Cc2ccc(Oc4ccccc4)cc2)[C@H](C)CN([C@H](C)CO)C3=O)cc1	none (no result: C diff growth)
COc1ccc(S(=O)(=O)Nc2cccc3c2O[C@@H](CN(C)C(=O)Nc2ccc4c(c2)OCO4)[C@@H](C)CN([C@@H](C)CO)C3=O)cc1	none
COc1ccc(C#Cc2cnc3c(c2)C(=O)N([C@H](C)CO)C[C@H](C)[C@H](CN(C)Cc2cccc(C(F)(F)F)c2)O3)cc1OC	T cruzi growth-1 127.0 | T cruzi growth-2 106.5 | T cruzi growth-3 inactive | 3T3 cytotox inactive | 3T3 cytotox 2 inactive
C[C@H](CO)N1C[C@H](C)[C@@H](CN(C)Cc2ccc(-c3ccccc3)cc2)Oc2ccc(NC(=O)C3CC3)cc2C1=O	none
O=C(Nc1cccc(F)c1)N1CCCCN2[C@H](C1)[C@H](c1ccc(-c3ccncc3)cc1)[C@@H]2CO	none
C[C@@H]1CCCCO[C@H](CN(C)Cc2ccc(C(=O)O)cc2)[C@H](C)CN([C@@H](C)CO)C(=O)c2cc(NC(=O)Nc3ccc4c(c3)OCO4)ccc2O1	none
O=C(C[C@H]1CC[C@H]2[C@@H](COC[C@H](O)CN2Cc2cccc(C(F)(F)F)c2)O1)NCc1ccc(Cl)cc1	T cruzi growth-1 128 | T cruzi growth-2 107 | T cruzi growth-3 inactive | 3T3 cytotox inactive | 3T3 cytotox 2 inconclusive
C[C@H](CO)N1C[C@H](C)[C@@H](CN(C)C(=O)Nc2ccc(F)cc2)Oc2c(NC(=O)CCCCCC(=O)Nc3ccccc3N)cccc2C1=O	none (no result: T cruzi growth-1)
COc1ccc2c3c(n(C)c2c1)[C@@H](CO)N(C(=O)CC1CC1)CC31CCN(Cc2ccncc2)CC1	none (no result: T cruzi growth-1)
CC(C)CC#Cc1ccc2c(c1)O[C@@H](CN(C)C(=O)Cc1ccncc1)[C@@H](C)CN([C@@H](C)CO)S2(=O)=O	T cruzi growth-1 inconclusive, Pf Dd2 inh inconclusive | T cruzi growth-2 103 | T cruzi growth-3 inactive | 3T3 cytotox inactive | 3T3 cytotox 2 75
CO[C@@H]1CN(C)C(=O)c2ccc(NS(C)(=O)=O)cc2OC[C@H](C)N(Cc2cncnc2)C[C@@H]1C	none (no result: C diff growth)
